We go through 15 molecules from PubChem BioAssay (NCATS).

The test system of one assay is CRL-7250. As to the kind of experiment: Cytotoxic Profiling of Annotated Libraries Using Quantitative High-Throughput Screening (AID 1296008). For max response: % is set by controls: 0 for no effect and ±100 for the full control effect. Note: nearly all actives have a fitted effect of over 60% in size. Note: potency is the fitted concentration of half-maximal effect. As to conditions: Five cell lines viability, CellTiter-Glo ATP luminescence, 48-72 h; max response: stronger effect = lower value. The method in brief:
(§1)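 Cytotoxicity was measured as CellTiter-Glo ATP luminescence, read after 10 min at room temperature. Compound treatment of the cells lasted 48 or 72 hr at 37 degrees Celsius in a qHTS format.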
Background: Cellular ATP, detected with luciferase, serves as a proxy for viable cell number.

The subject of assay [1] is HaCat. The assay is described as above. As to conditions: Five cell lines viability, CellTiter-Glo ATP luminescence, 48-72 h; max response: stronger effect = lower value. The method in brief: as §1
Assay [2] relates to NIH3T3. Described as above. The note with it: Five cell lines viability, CellTiter-Glo ATP luminescence, 48-72 h; max response: stronger effect = lower value. The method in brief: as §1
The test system of assay [3] is HACAT. As to the kind of experiment: qHTS assay to identify novel small-molecules to repurpose for Merkel cell carcinoma treatment (AID 1296009). Note: nearly all actives have a fitted effect of over 60% in size. As to conditions: MCC and control cell lines, CellTiter-Glo viability, 72 h; at 44.8 µM (top of the series) unless noted. The gist of the method:
(§2)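 Cell viability measured by CellTiter-Glo following 72 hr compound treatment at 37 degree celsius, with NPC and MIPE libraries tested in 8- and 11-point concentration series.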
In general terms: In qHTS, concentration-response curves come from the screen itself.

The test system of the next assay is C33A. Put plainly: Primary qHTS to identify gynecologic anti-cancer compounds using libraries of approved drugs and bioactive compounds (AID 1345084). For activity change, negative = cytotoxicity: % is set by controls: 0 for no effect and ±100 for the full control effect. Note: nearly all actives have a fitted effect of over 55% in size. Note: potency is the fitted concentration of half-maximal effect. The note with it: Gynecologic cancer cell panel viability, ATPlite luminescence, 48 h; series mostly up to 57.5 µM. The gist of the method:
(§3)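 Five-concentration response, 48 h; readout is ATP-driven luciferase luminescence.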

The test system of a further assay is CAOV3. The assay is described as above. As to conditions: Gynecologic cancer cell panel viability, ATPlite luminescence, 48 h; series mostly up to 57.5 µM. The method in brief:
as §3

The next assay has as its system CASKI. Described as above. As to conditions: Gynecologic cancer cell panel viability, ATPlite luminescence, 48 h; series mostly up to 57.5 µM. The method in brief:
as §3

Another assay concerns Es-2. The assay is described as above. As to conditions: Gynecologic cancer cell panel viability, ATPlite luminescence, 48 h; series mostly up to 57.5 µM. The gist of the method: as §3
In a further assay the test system is HeLa. Described as above. The note with it: Gynecologic cancer cell panel viability, ATPlite luminescence, 48 h; series mostly up to 57.5 µM. The method in brief:
as §3

For a further assay, the system named is Hek293T. The assay is described as above. The note with it: Gynecologic cancer cell panel viability, ATPlite luminescence, 48 h, control line for the selectivity index; series mostly up to 57.5 µM. The gist of the method:
as §3

In a further assay the test system is JEG-3. Described as above. The note with it: Gynecologic cancer cell panel viability, ATPlite luminescence, 48 h; series mostly up to 57.5 µM. The method in brief:
as §3

A further assay has as its system OV90. The assay is described as above. The note with it: Gynecologic cancer cell panel viability, ATPlite luminescence, 48 h; series mostly up to 57.5 µM. The gist of the method:
as §3

A further assay concerns PA-1. The description is as above. The note with it: Gynecologic cancer cell panel viability, ATPlite luminescence, 48 h; series mostly up to 57.5 µM. The gist of the method: as §3
Another assay deals with KB-3-1. Put plainly: Cytotoxic Profiling of Annotated Libraries Using Quantitative High-Throughput Screening (AID 1296008). For max response: % is set by controls: 0 for no effect and ±100 for the full control effect. Note: nearly all actives have a fitted effect of over 60% in size. Note: potency is the fitted concentration of half-maximal effect. As to conditions: Five cell lines viability, CellTiter-Glo ATP luminescence, 48-72 h; max response: stronger effect = lower value. The gist of the method: as §1
Assay [4] relates to NIH3T3. Put plainly: qHTS assay to identify novel small-molecules to repurpose for Merkel cell carcinoma treatment (AID 1296009). Note: nearly all actives have a fitted effect of over 60% in size. The note with it: MCC and control cell lines, CellTiter-Glo viability, 72 h; series mostly up to 44.8 µM. The gist of the method: as §2

Each structure is given as a SMILES string. Records with an inconclusive call do not appear. A number with no mark means an inactive call. Calls of active or inactive are those of the source. Calls come from the whole dose curve; as a rule, active = well fitted curve in the direction sought with a large enough effect; inconclusive = small, poorly fitted or top-dose-only effect, or another doubt; inactive = no such curve, though single readings can be large; an effect the other way counts as inactive or inconclusive.

Regarding `N#Cc1ccc(N2N=C3c4ccc(C(=O)O)cc4CC[C@@H]3[C@@H]2C2CCCC2)cc1Cl`, the max response was 1.36% in the assay with CRL-7250 and -3.29% in the assay with NIH3T3 [2]. Moreover, the outcome in the assay on HaCat [1] and with HACAT [3] was inactive. For the same molecule, the Potency entry with C33A, with CAOV3, in the assay with CASKI, in the assay on Es-2, in the assay with HeLa and in the assay on Hek293T was “inactive” each time. Also, the Potency entry in the assay on JEG-3, with OV90 and in the assay on PA-1 was “inactive” in each case.

`COc1ccccc1OCCNCC(O)CCOc1cccc2[nH]c3ccccc3c12` (centres undefined): the molecule was called inactive in the assay with CRL-7250, in the assay with HaCat [1] and in the assay with HACAT [3]. Further, the max response in the assay on NIH3T3 [2] is -5.46%. In addition, the Potency result with C33A, with CAOV3, with CASKI, in the assay with Es-2, with HeLa and in the assay on Hek293T was “inactive” each time. The Potency entry in the assay on JEG-3, in the assay on OV90 and in the assay on PA-1 was “inactive” in each case.

As for `Clc1ccc(Cn2c(Cc3ccccc3)nc3ccccc32)cc1`, the max response with CRL-7250 is -7.75%; in the assay with NIH3T3 [2], -0.247%. Also, the outcome in the assay with HaCat [1] and with HACAT [3] was inactive. The Potency result in the assay on C33A, in the assay with CAOV3, in the assay on CASKI, in the assay with Es-2, in the assay on HeLa and with Hek293T was “inactive” each time. The Potency result in the assay on JEG-3, in the assay on OV90 and with PA-1 was “inactive” each time.

For the molecule `CC(C)=C[C@@H]1[C@H](CO[C@@H]2O[C@H](CO)[C@@H](O)[C@H](O)[C@H]2O)C1(C)C`, the result with CRL-7250, with HaCat [1] and with HACAT [3] was inactive. Besides, the max response with NIH3T3 [2] was 4.21%. For the same molecule, the Potency entry with C33A, in the assay on CAOV3, in the assay on CASKI, in the assay with Es-2, in the assay with HeLa and in the assay on Hek293T was “inactive” throughout. The Potency result in the assay on JEG-3, with OV90 and in the assay on PA-1 was “inactive” throughout.

`CN1CCN(c2ccc(OC(F)(F)F)c(Nc3ncc4c(n3)-c3c(c(C(N)=O)nn3CCO)CC4)c2)CC1`: the max response in the assay with CRL-7250 is -11.3%. Besides, the Potency with HaCat [1] is 0.259 µM (active); with KB-3-1, 0.0366 µM (active); in the assay on HeLa it was 0.224 µM (active); with PA-1 it was 0.282 µM (active). The Potency entry in the assay with OV90 was “inactive”.

As to `CC(C)(O)C1CC(=O)C2(C)C(CCC3(C)C(c4ccoc4)OC(=O)C4OC432)C12CCC(=O)OC2` (centres undefined), in the assay on CRL-7250, the max response is -9.62%. Besides, the molecule was classed as inactive in the assay on HaCat [1] and in the assay on NIH3T3 [2]. Further, in the assay with HACAT [3], the outcome is “inactive [at 17.4 µM]”. The Potency entry in the assay on NIH3T3 [4], in the assay with C33A, in the assay on CASKI, in the assay on Es-2, in the assay with HeLa and in the assay with Hek293T was “inactive” each time. In addition, in the assay on OV90, the Potency result was “inactive”.

As for `COC(=O)CC(O)CC(O)/C=C/c1c(C)ccc2c1C(OC(C)=O)CC(C)C2` (centres undefined), the Potency in the assay with CRL-7250 was 4.04 µM (active). In addition, the outcome in the assay on HaCat [1], with NIH3T3 [2] and with HACAT [3] was inactive. Also, the Potency entry with NIH3T3 [4], in the assay on C33A, with CAOV3, in the assay on CASKI, in the assay with Es-2 and in the assay on Hek293T was “inactive” each time. For the same molecule, the Potency result in the assay on JEG-3 was “inactive”.

With `O=C(Nc1ccc(Cl)cc1)Nc1cccc(-c2cccc(N3CCCC3)n2)c1`, the max response in the assay with CRL-7250 was -4.95%; in the assay with NIH3T3 [2], 1.43%. In addition, the result with HaCat [1] and in the assay with HACAT [3] was inactive. For the same molecule, the Potency result in the assay with C33A, in the assay on CAOV3, in the assay with CASKI, in the assay with Es-2, with HeLa and with Hek293T was “inactive” in each case. In addition, the Potency result in the assay on OV90 and in the assay on PA-1 was “inactive” throughout.

For `CCC(C)C(=O)O[C@H]1[C@H](O)[C@@]2(COC(C)=O)C(CC1(C)C)C1=CCC3[C@@]4(C)CC[C@H](O[C@@H]5O[C@H](C(=O)O)[C@@H](O)[C@H](O)[C@H]5O)[C@@](C)(CO)C4CC[C@@]3(C)[C@]1(C)C[C@@H]2O` (some centres undefined), the max response with CRL-7250 is 4.21%; in the assay on NIH3T3 [2] it was 2.07%. Moreover, the outcome in the assay on HaCat [1] was inactive. In the assay with HACAT [3], the outcome is “inactive [at 9.27 µM]”. The activity change, negative = cytotoxicity was -3% [at 11.6 µM] in the assay with C33A; -4.8% [at 11.6 µM] with CAOV3; 10.3% [at 11.6 µM] with CASKI; 5.26% [at 11.6 µM] with Es-2; 8.08% [at 11.6 µM] with HeLa; 5.16% [at 11.6 µM] in the assay with Hek293T. In addition, the activity change, negative = cytotoxicity in the assay with JEG-3 is 9.72% [at 11.6 µM]; in the assay with OV90 it was 0.006% [at 11.6 µM]; in the assay with PA-1 it was 5.51% [at 11.6 µM].

On to `CCN1C(C)(C)CC(Oc2ccc(C(=O)Nc3ccc(NC(=O)Nc4cc(C(C)(C)C)on4)cc3)nc2)CC1(C)C`, for which, in the assay on CRL-7250, the max response is -1.6%. Also, the result with HaCat [1], with NIH3T3 [2] and in the assay on HACAT [3] was inactive. The Potency result with NIH3T3 [4], in the assay on C33A, with CAOV3, in the assay with CASKI, with Es-2 and in the assay with HeLa was “inactive” throughout. Besides, the Potency result in the assay on Hek293T, in the assay on JEG-3, in the assay on OV90 and in the assay with PA-1 was “inactive” in each case.

Take `NCCOc1cc(C(=O)Nc2cc(OCCN)c3ccccc3n2)nc(C(=O)Nc2cc(OCCN)c3ccccc3n2)c1`: the Potency is 7.31 µM (active) with CRL-7250, 2.63 µM (active) with HaCat [1], 16.4 µM (active) with KB-3-1 and 7.94 µM (active) in the assay on PA-1. The Potency entry in the assay on CAOV3, in the assay with Es-2, with Hek293T, in the assay on JEG-3 and in the assay with OV90 was “inactive” in each case.

As for `Fc1ccc(N2CCN(CCC3OCCc4ccccc43)CC2)cc1` (centres undefined), the max response was -11.3% in the assay with CRL-7250 and -0.639% with NIH3T3 [2]. Also, the molecule was classed as inactive in the assay with HaCat [1] and with HACAT [3]. Further, the Potency result in the assay with C33A, in the assay with CAOV3, with CASKI, in the assay with Es-2, with HeLa and in the assay with Hek293T was “inactive” each time. Also, the Potency result in the assay on JEG-3, with OV90 and in the assay with PA-1 was “inactive” each time.

On to `O=C(NCc1nc2ccccc2c(=O)n1-c1ccc(F)cc1)Nc1ccc(Cl)c(C(F)(F)F)c1`, for which the call in the assay on CRL-7250, with HaCat [1] and with HACAT [3] was inactive. For the same molecule, the max response with NIH3T3 [2] was -1.1%. Moreover, the Potency result with C33A, in the assay with CAOV3, in the assay on CASKI, in the assay on Es-2, with HeLa and with Hek293T was “inactive” in each case. Also, the Potency entry with JEG-3, in the assay on OV90 and in the assay with PA-1 was “inactive” in each case.

Consider `CNCCC(c1cccs1)c1ccc(O)c2ccccc12` (centres undefined), for which the max response in the assay on CRL-7250 is 3.5%. Further, the outcome in the assay with HaCat [1], with NIH3T3 [2] and with HACAT [3] was inactive. Also, the Potency entry in the assay on NIH3T3 [4], with C33A, with CAOV3, with CASKI, in the assay with Es-2 and with HeLa was “inactive” each time. Besides, the Potency entry in the assay on Hek293T and with PA-1 was “inactive” throughout.

Turning to `O=C(COc1ccc2ccccc2c1Br)Nc1cccnc1`, the max response in the assay with CRL-7250 was -18.6%; in the assay with NIH3T3 [2] it was -5.04%. Besides, the result with HaCat [1] and in the assay with HACAT [3] was inactive. The Potency entry in the assay on C33A, with CAOV3, in the assay with CASKI, with Es-2, in the assay on HeLa and with Hek293T was “inactive” each time. For the same molecule, the Potency result with JEG-3, in the assay on OV90 and in the assay with PA-1 was “inactive” in each case.
